From PubChem BioAssay AID504332 (National Center for Advancing Translational Sciences (NCATS), 2011)
Hit rate of the full screen: of about 350,000 compounds, about 31,000 (8.9%) were called active. Not shown: some 15% with an inconclusive outcome. The sample holds actives, similar compounds and a random draw of the others, so the mix is not that of the screen. The call rests on the fitted dose curve; in most records, active means well fitted inhibition curve with a large enough effect; inconclusive means small, poorly fitted or top-dose-only effect; inactive means no such curve, though single readings can be large or run the other way.
Further: nearly all actives have a fitted effect of over 75% in size.
On the % scale 0 is the no-effect control and ±100 the full control effect; potency means the concentration at half of the fitted maximal effect.

These molecules were tested against Histone-lysine N-methyltransferase EHMT2 (Homo sapiens) (UniProt Q96KQ7) (assay: qHTS Assay for Inhibitors of Histone Lysine Methyltransferase G9a). Settings: G9a H3K9 monomethylation, AlphaScreen, 2 h; series mostly up to 59 µM; activity, negative = inhibition: at the top concentration.
Chain of Histone-lysine N-methyltransferase EHMT2 (Homo sapiens) (Q96KQ7 913-1193 limits assumed): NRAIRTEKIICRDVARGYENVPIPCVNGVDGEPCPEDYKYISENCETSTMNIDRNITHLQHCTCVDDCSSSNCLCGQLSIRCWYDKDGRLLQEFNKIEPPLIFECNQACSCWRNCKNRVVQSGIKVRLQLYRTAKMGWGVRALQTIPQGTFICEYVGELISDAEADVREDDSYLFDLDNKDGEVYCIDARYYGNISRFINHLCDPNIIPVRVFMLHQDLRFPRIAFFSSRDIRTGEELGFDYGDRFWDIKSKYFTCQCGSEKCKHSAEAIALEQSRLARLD
Outline: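 Using a bead-based AlphaScreen, monomethylated H3K9 product from 2 h room-temperature reactions (G9a 20 nM, peptide 500 nM, SAM 20 uM) was detected with 0.5 ug/mL rabbit anti-H3K9me1 antibody.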
With `CC1(C)NC(=O)N(CC(=O)N2CCN(S(=O)(=O)c3ccccc3F)CC2)C1=O` the activity, negative = inhibition was 22.5% [at 12.7 µM] (inactive). With `COc1ccc(/C=C2/C(=O)N(c3ccccc3)N=C2C)c(OC)c1` the Potency was 20 µM (active). For `COCCn1c(C)cc(C(=O)CSc2nnc(C3CC3)n2C2CC2)c1C`, the “activity, negative = inhibition” value was -12.5% [at 12.7 µM] (inactive). In the case of `O=C(NCCc1c[nH]c2ccccc12)c1cc2ccccc2oc1=O`, the “activity, negative = inhibition” value was -44.1% [at 102 µM] (inactive). In the case of `CC(OC(=O)c1ccccc1N1C(=O)C2C3CCC(C3)C2C1=O)C(=O)c1ccccc1` (centres undefined), the “activity, negative = inhibition” value was 5.86% (inactive). With `Cc1cc2nc3n(c2cc1C)CC1CC(C(=O)NCCC(C)C)N(C)C31` (centres undefined) the activity, negative = inhibition was 5.1% [at 12.7 µM] (inactive). With `COc1ccc(NC(=O)CSc2nc3ccccc3[nH]2)cc1` the “activity, negative = inhibition” value was -3.73% (inactive). In the case of `Cc1ccc2nc(NC(=O)C3CCN(S(=O)(=O)c4ccc5c(c4)oc(=O)n5C)CC3)sc2c1`, the “activity, negative = inhibition” value was -16.1% [at 102 µM] (inactive). With `Cc1sc2ncnc(N3CCC(C(=O)NNC(=O)c4ccc(F)cc4)CC3)c2c1C` the “activity, negative = inhibition” value was -33.1% (inactive). For `O=C(O)C1CCCN1S(=O)(=O)c1ccc2c(c1)CCC2` (centres undefined), the Potency was 56.2 µM (active). `Cc1cc(C)cc(NC(=S)NCCc2c[nH]c3ccccc23)c1` was tested, and the Potency was 39.8 µM (active). For `CC(c1nnc(SCC(=O)Nc2sccc2C#N)n1-c1ccc(Cl)cc1)N(C)C` (centres undefined), the Potency was 50.1 µM (active). With `Cc1ccc(C(=O)NC(=S)NCCN2CCOCC2)cc1` the “activity, negative = inhibition” value was -39.8% (inactive). With `COc1ccc(NC(=O)COC(=O)Cn2c(C)nc3ccccc32)cc1OC` the “activity, negative = inhibition” value was -1.35% [at 102 µM] (inactive). With `Cc1nnc(NCc2ccccc2)c2c1nnn2Cc1ccc(F)cc1` the “activity, negative = inhibition” value was 1.55% (inactive). `Cc1ccccc1-n1c(=O)c2ccccc2n(Cc2ccc(F)cc2)c1=O` was tested, and the “activity, negative = inhibition” value was 3.97% (inactive). In the case of `COc1ccccc1NC(=O)c1oc2ccccc2c1NC(=O)COc1ccccc1OC`, the “activity, negative = inhibition” value was -17.6% (inactive). `S=C(NCCc1ccccc1)NCC1CCCO1` (centres undefined) was tested, and the “activity, negative = inhibition” value was -8.01% (inactive). With `CCOC(=O)c1cc(Sc2ccccc2N)cc(C(=O)OCC)n1` the “activity, negative = inhibition” value was 45% [at 102 µM] (inactive). With `Cc1ccc(Cl)c(OCC(=O)N2CCc3ccccc3C2)c1` the “activity, negative = inhibition” value was 4.26% [at 102 µM] (inactive). In the case of `CC(C)c1ccc(NC(=O)c2cc(S(=O)(=O)N3CCc4ccccc4C3)ccc2F)cc1`, the Potency was 25.1 µM (active). `CCOc1ccc(N(CC)C(=O)C2CCN(S(=O)(=O)c3cccc4nonc34)CC2)cc1` was tested, and the “activity, negative = inhibition” value was -6.23% (inactive). `CC1=C(C(N)=O)C(c2ccc(Br)cc2)n2ncnc2N1` (centres undefined) was tested, and the activity, negative = inhibition was -24.4% [at 102 µM] (inactive). For `COc1ccc(S(=O)(=O)N2CCCC2CNC(=O)C(=O)NC2CC2)cc1` (centres undefined), the “activity, negative = inhibition” value was 4.18% [at 0.501 µM] (inactive). `COc1cccc(CNC(=O)Cn2ncn3c(cc4ccccc43)c2=O)c1` was tested, and the “activity, negative = inhibition” value was -27.7% (inactive). For `Cc1c(C(=O)CN2CCOCC2)[nH]c2ccccc12`, the Potency was 39.8 µM (active). For `CN(Cc1ccccc1)C(=O)c1cn(C)c2ccc(S(=O)(=O)N3CCCCC3)cc2c1=O`, the “activity, negative = inhibition” value was -1.71% (inactive). `COc1ccc(CN2CCc3nc(Nc4ccccc4)ncc3C2)c(OC)c1OC` was tested, and the “activity, negative = inhibition” value was -1.92% (inactive). With `Fc1ccc(-n2ncc3c(Nc4ccc(Oc5ccccc5)cc4)ncnc32)cc1` the “activity, negative = inhibition” value was -1.42% (inactive). For `O=C(CN1CCN(c2ccc(F)cc2)CC1)Nc1cccc(C(F)(F)F)c1`, the Potency was 50.1 µM (active). In the case of `CCc1ccc(N(C(=O)c2csnn2)C(C(=O)NC2CCCCC2)c2cccnc2)cc1` (centres undefined), the “activity, negative = inhibition” value was -4.95% [at 102 µM] (inactive). With `O=C(NCCS(=O)(=O)N1CCN(c2ccc(F)cc2)CC1)c1ccc2c(c1)OCO2` the “activity, negative = inhibition” value was -0.16% [at 102 µM] (inactive). For `COc1ccc(N2CCN(C(=S)Nc3ccc(S(N)(=O)=O)cc3)CC2)cc1`, the Potency was 8.91 µM (active). With `O=S1(=O)CC/C(=N\Nc2ccc(F)cc2)c2ccsc21` the Potency was 10 µM (active). With `CCOc1ccc(NC(=O)Nc2cc(C)ccc2OC)cc1` the “activity, negative = inhibition” value was 28.6% (inactive). For `O=C(Nc1ccccc1Cl)N1CCC(CN2CCCC2)CC1`, the “activity, negative = inhibition” value was 2.03% (inactive). For `CN(c1ccccc1)S(=O)(=O)c1ccc(C(=O)NCCc2ccccc2)cc1`, the “activity, negative = inhibition” value was -6.87% (inactive). For `Cc1ccc2c(c1)N(C(=O)CCC(=O)NCc1ccccc1F)CC(C)O2` (centres undefined), the “activity, negative = inhibition” value was -28.8% (inactive). With `COc1cc(C(=O)N(Cc2ccc(C(C)C)cc2)C2CCS(=O)(=O)C2)cc(OC)c1OC` (centres undefined) the “activity, negative = inhibition” value was 2.53% (inactive). In the case of `Cn1c(=O)oc2cc(S(=O)(=O)CCC(=O)NCCc3ccc(Cl)cc3)ccc21`, the “activity, negative = inhibition” value was 3.51% (inactive). In the case of `Cc1nc2ccccn2c(=O)c1NC(=O)c1c(F)cccc1F`, the “activity, negative = inhibition” value was -4.54% (inactive). `Cc1cc(C)cc(NC(=O)CSc2nc(=O)n(CCN3CCOCC3)c3c2CCC3)c1` was tested, and the “activity, negative = inhibition” value was -2.62% (inactive). For `COc1ccc(CNC(=O)c2ccc3c(c2)nc2n3CCOC2)c(OC)c1`, the “activity, negative = inhibition” value was 1.96% (inactive). `CN(Cc1ccccc1)C(=O)c1cn(C)c2ccc(S(=O)(=O)N(C)C3CCCCC3)cc2c1=O` was tested, and the “activity, negative = inhibition” value was -1.49% (inactive). For `Cc1cc(OCCCCOc2ccc(C#N)cc2)ccc1[N+](=O)[O-]`, the activity, negative = inhibition was 30.7% [at 12.7 µM] (inactive). `COc1ccc(Cl)cc1C(=O)OCC(=O)NCc1cccs1` was tested, and the “activity, negative = inhibition” value was 5.04% (inactive). For `COc1ccc(Nc2ncnc3ccc(Br)cc23)c(OC)c1`, the activity, negative = inhibition was 29.9% [at 102 µM] (inactive). In the case of `CCOc1cc(/C=C(\C#N)C(=O)Nc2ccccc2C)ccc1OCc1cc(=O)n2nc(CC)sc2n1`, the “activity, negative = inhibition” value was -7.24% (inactive). `FC(F)(F)C1CCCN(c2nsc3ccccc23)C1` (centres undefined) was tested, and the Potency was 1.12 µM (active). With `O=C(NCC1CCCO1)c1cc2c(s1)CCCC2` (centres undefined) the activity, negative = inhibition was 29.8% [at 12.7 µM] (inactive). For `COc1ccc(C(=O)NC(=S)NNC(=O)CCc2ccccc2)cc1`, the “activity, negative = inhibition” value was 28.9% [at 0.0925 µM] (inactive). In the case of `COc1cc(C)ccc1OCCSc1nc2ccc(NC(=O)c3ccc(C)cc3)cc2s1`, the “activity, negative = inhibition” value was 4.13% (inactive). With `Cc1cccc(NC(=S)N2CCC(c3nc4ccccc4s3)CC2)c1` the activity, negative = inhibition was 30.9% [at 0.501 µM] (inactive). `Cc1cc(C)nc(Nc2ncn[nH]2)n1` was tested, and the activity, negative = inhibition was 11.3% [at 102 µM] (inactive). For `Cc1cc2ccccc2n1CCNC(=O)c1ccc(F)cc1`, the “activity, negative = inhibition” value was -17.6% (inactive). In the case of `CCCOc1ccc(C2=CSC3=NCCN23)cc1Cl`, the activity, negative = inhibition was -12.4% [at 102 µM] (inactive). `CN(C)C(=O)COC(=O)c1cccc(S(=O)(=O)N2CC3(C)CC2CC(C)(C)C3)c1` (centres undefined) was tested, and the “activity, negative = inhibition” value was 16.1% (inactive). For `Cc1c(C2=CCN(S(=O)(=O)c3ccc(Cl)cc3)CC2)c2ccccc2n1C`, the Potency was 44.7 µM (active). With `CCCCC(C(=O)OCC(=O)c1ccc(OC)cc1)N1C(=O)c2ccccc2C1=O` (centres undefined) the “activity, negative = inhibition” value was 22.3% (inactive).
